# From the supplement of paper PMC4466140
# Target: ScBbc1
# Test: SPOT peptide array binding signal intensity (averaged, normalized) (arbitrary units (background-subtracted, floor 0; scale differs between SH3 domains)); higher = stronger binding of the SH3 domain to the peptide
# Summary of the method: (§1)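 Four yeast species supplied the SH3 domains, which were expressed as GST fusions in E. coli BL21(DE3) and purified on glutathione Sepharose. Incubation with cellulose membranes carrying synthetic 15-mer peptides, cysteines exchanged for serines, ran overnight at 4°C at 10 μg/ml in TBS-based blocking buffer. Binding signal is reported as normalized, background-subtracted spot intensity averaged over replicates, in arbitrary units not shared between domains.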
row,Binder,SPOT peptide array binding signal intensity
1,QPPLPSSAPPIPTSH,≤ 0

# Target: ScBem1-D1
# Test: as above
# Summary of the method: as §1
row,Binder,SPOT peptide array binding signal intensity
1,QPPLPSSAPPIPTSH,≤ 0

# Target: ScBzz1-D1
# Test: as above
# Summary of the method: as §1
row,Binder,SPOT peptide array binding signal intensity
1,QPPLPSSAPPIPTSH,≤ 0

# Target: ScBzz1-D2
# Test: as above
# Summary of the method: as §1
row,Binder,SPOT peptide array binding signal intensity
1,QPPLPSSAPPIPTSH,≤ 0

# Target: ScCyk3
# Test: as above
# Summary of the method: as §1
row,Binder,SPOT peptide array binding signal intensity
1,QPPLPSSAPPIPTSH,≤ 0

# Target: ScFus1
# Test: as above
# Summary of the method: as §1
row,Binder,SPOT peptide array binding signal intensity
1,QPPLPSSAPPIPTSH,≤ 0

# Target: ScHof1
# Test: as above
# Summary of the method: as §1
row,Binder,SPOT peptide array binding signal intensity
1,QPPLPSSAPPIPTSH,≤ 0

# Target: ScHse1
# Test: as above
# Summary of the method: as §1
row,Binder,SPOT peptide array binding signal intensity
1,QPPLPSSAPPIPTSH,≤ 0

# Target: ScLsb1
# Test: as above
# Summary of the method: as §1
row,Binder,SPOT peptide array binding signal intensity
1,QPPLPSSAPPIPTSH,≤ 0

# Target: ScLsb2
# Test: as above
# Summary of the method: as §1
row,Binder,SPOT peptide array binding signal intensity
1,QPPLPSSAPPIPTSH,≤ 0

# Target: ScLsb3
# Test: as above
# Summary of the method: as §1
row,Binder,SPOT peptide array binding signal intensity
1,QPPLPSSAPPIPTSH,≤ 0

# Target: ScLsb4
# Test: as above
# Summary of the method: as §1
row,Binder,SPOT peptide array binding signal intensity
1,QPPLPSSAPPIPTSH,≤ 0

# Target: ScMyo3
# Test: as above
# Summary of the method: as §1
row,Binder,SPOT peptide array binding signal intensity
1,QPPLPSSAPPIPTSH,2510

# Target: ScMyo5
# Test: as above
# Summary of the method: as §1
row,Binder,SPOT peptide array binding signal intensity
1,QPPLPSSAPPIPTSH,1600

# Target: ScNbp2
# Test: as above
# Summary of the method: as §1
row,Binder,SPOT peptide array binding signal intensity
1,QPPLPSSAPPIPTSH,≤ 0

# Target: ScPex13
# Test: as above
# Summary of the method: as §1
row,Binder,SPOT peptide array binding signal intensity
1,QPPLPSSAPPIPTSH,≤ 0

# Target: ScRvs167
# Test: as above
# Summary of the method: as §1
row,Binder,SPOT peptide array binding signal intensity
1,QPPLPSSAPPIPTSH,≤ 0

# Target: ScSho1
# Test: as above
# Summary of the method: as §1
row,Binder,SPOT peptide array binding signal intensity
1,QPPLPSSAPPIPTSH,≤ 0

# Target: ScSla1-D1-D2
# Test: as above
# Summary of the method: as §1
row,Binder,SPOT peptide array binding signal intensity
1,QPPLPSSAPPIPTSH,≤ 0

# Target: ScSla1-D3
# Test: as above
# Summary of the method: as §1
row,Binder,SPOT peptide array binding signal intensity
1,QPPLPSSAPPIPTSH,≤ 0

# Target: SpAbp1-D1
# Test: as above
# Summary of the method: as §1
row,Binder,SPOT peptide array binding signal intensity
1,QPPLPSSAPPIPTSH,2.5

# Target: SpBbc1
# Test: as above
# Summary of the method: as §1
row,Binder,SPOT peptide array binding signal intensity
1,QPPLPSSAPPIPTSH,4.25

# Target: SpBzz1-D1
# Test: as above
# Summary of the method: as §1
row,Binder,SPOT peptide array binding signal intensity
1,QPPLPSSAPPIPTSH,≤ 0

# Target: SpBzz1-D2
# Test: as above
# Summary of the method: as §1
row,Binder,SPOT peptide array binding signal intensity
1,QPPLPSSAPPIPTSH,≤ 0

# Target: SpCyk3
# Test: as above
# Summary of the method: as §1
row,Binder,SPOT peptide array binding signal intensity
1,QPPLPSSAPPIPTSH,≤ 0

# Target: SpHof1
# Test: as above
# Summary of the method: as §1
row,Binder,SPOT peptide array binding signal intensity
1,QPPLPSSAPPIPTSH,≤ 0

# Target: SpHof1-2
# Test: as above
# Summary of the method: as §1
row,Binder,SPOT peptide array binding signal intensity
1,QPPLPSSAPPIPTSH,≤ 0

# Target: SpHof1-3
# Test: as above
# Summary of the method: as §1
row,Binder,SPOT peptide array binding signal intensity
1,QPPLPSSAPPIPTSH,≤ 0

# Target: SpHse1
# Test: as above
# Summary of the method: as §1
row,Binder,SPOT peptide array binding signal intensity
1,QPPLPSSAPPIPTSH,17.5

# Target: SpLsb1
# Test: as above
# Summary of the method: as §1
row,Binder,SPOT peptide array binding signal intensity
1,QPPLPSSAPPIPTSH,≤ 0

# Target: SpLsb4
# Test: as above
# Summary of the method: as §1
row,Binder,SPOT peptide array binding signal intensity
1,QPPLPSSAPPIPTSH,≤ 0

# Target: SpMyo1
# Test: as above
# Summary of the method: as §1
row,Binder,SPOT peptide array binding signal intensity
1,QPPLPSSAPPIPTSH,1080

# Target: SpNbp2
# Test: as above
# Summary of the method: as §1
row,Binder,SPOT peptide array binding signal intensity
1,QPPLPSSAPPIPTSH,≤ 0

# Target: SpPex13
# Test: as above
# Summary of the method: as §1
row,Binder,SPOT peptide array binding signal intensity
1,QPPLPSSAPPIPTSH,1

# Target: SpRvs167
# Test: as above
# Summary of the method: as §1
row,Binder,SPOT peptide array binding signal intensity
1,QPPLPSSAPPIPTSH,≤ 0

# Target: SpSla1-D1-D2
# Test: as above
# Summary of the method: as §1
row,Binder,SPOT peptide array binding signal intensity
1,QPPLPSSAPPIPTSH,≤ 0

# Target: SpSla1-D3
# Test: as above
# Summary of the method: as §1
row,Binder,SPOT peptide array binding signal intensity
1,QPPLPSSAPPIPTSH,3.5
